# Tests used:
# Assay in all cases: DAPPL (digital affinity profiling via proximity ligation, sequencing); 10 mM Tris-HCl pH 7.5, 50 mM NaCl, 1 mM DTT, 4% glycerol, room temperature, 30 min; GST-TFs on glutathione beads, 16-mer random dsDNA library, 0.1% formaldehyde crosslink after washing; high values mean tight binding
# FEV = target: T1, FEV (Homo sapiens, UniProt Q99581 1-238); details: protein: recombinant; tags: N-terminal GST; dsDNA, one strand shown
# T1 sequence: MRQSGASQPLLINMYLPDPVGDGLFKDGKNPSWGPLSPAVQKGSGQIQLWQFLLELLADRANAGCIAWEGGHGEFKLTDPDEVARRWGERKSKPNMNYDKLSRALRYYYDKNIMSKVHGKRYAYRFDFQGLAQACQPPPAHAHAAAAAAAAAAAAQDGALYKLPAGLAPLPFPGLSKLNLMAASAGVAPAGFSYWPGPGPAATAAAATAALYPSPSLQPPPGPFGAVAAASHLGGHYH
# Procedure, shortened: (§1)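 Pools were built from human transcription factors expressed in yeast as GST fusions, captured on glutathione beads and DNA-barcoded, along with a tag-only sample. Incubation with 200 nmole of a 16-mer random double-stranded DNA library lasted 30 min at room temperature in Tris/NaCl/DTT/glycerol buffer, and was followed by washing, 0.1% formaldehyde crosslinking, proximity ligation, PCR amplification and Illumina NextSeq500 sequencing. Binding signal is the quotient of each hexamer's read frequency for a factor and its frequency for the tag-only sample.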
# ETV5 = ETV5 (Homo sapiens, UniProt P41161 1-510); details: protein: recombinant; tags: N-terminal GST; dsDNA, one strand shown
# Procedure, shortened: as §1
# HSF1 = HSF1 (Homo sapiens, UniProt Q00613 1-529); details: protein: recombinant; tags: N-terminal GST; chain copies: 3; dsDNA, one strand shown
# Procedure, shortened: as §1
# SPIC = target: T2, SPIC (Homo sapiens, UniProt Q8N5J4 1-248); details: protein: recombinant; tags: N-terminal GST; dsDNA, one strand shown
# T2 sequence: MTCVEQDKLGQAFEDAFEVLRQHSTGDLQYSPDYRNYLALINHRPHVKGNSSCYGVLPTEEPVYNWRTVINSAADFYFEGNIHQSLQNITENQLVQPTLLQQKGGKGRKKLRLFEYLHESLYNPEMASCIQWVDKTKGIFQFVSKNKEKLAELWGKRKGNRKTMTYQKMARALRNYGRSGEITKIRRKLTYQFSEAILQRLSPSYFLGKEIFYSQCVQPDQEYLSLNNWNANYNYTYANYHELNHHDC
# Procedure, shortened: as §1
# ELF4 = ELF4 (Homo sapiens, UniProt Q99607 1-663); details: protein: recombinant; tags: N-terminal GST; dsDNA, one strand shown
# Procedure, shortened: as §1
# ELK4 = target: T3, ELK4 (Homo sapiens, UniProt P28324-2 1-405); details: protein: recombinant; tags: N-terminal GST; dsDNA, one strand shown
# T3 sequence: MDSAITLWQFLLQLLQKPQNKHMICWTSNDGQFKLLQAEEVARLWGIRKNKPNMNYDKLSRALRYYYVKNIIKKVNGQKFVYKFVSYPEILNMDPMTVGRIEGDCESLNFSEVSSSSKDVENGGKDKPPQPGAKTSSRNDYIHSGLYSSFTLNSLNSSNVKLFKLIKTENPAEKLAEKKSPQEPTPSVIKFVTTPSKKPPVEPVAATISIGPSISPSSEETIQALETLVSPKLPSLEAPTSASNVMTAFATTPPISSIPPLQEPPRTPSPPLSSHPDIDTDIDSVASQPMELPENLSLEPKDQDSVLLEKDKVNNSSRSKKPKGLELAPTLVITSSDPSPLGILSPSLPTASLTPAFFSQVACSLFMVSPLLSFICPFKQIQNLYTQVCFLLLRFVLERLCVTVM
# Procedure, shortened: as §1
# ETV2 = target: T4, ETV2 (Homo sapiens, UniProt O00321 1-342); details: protein: recombinant; tags: N-terminal GST; dsDNA, one strand shown
# T4 sequence: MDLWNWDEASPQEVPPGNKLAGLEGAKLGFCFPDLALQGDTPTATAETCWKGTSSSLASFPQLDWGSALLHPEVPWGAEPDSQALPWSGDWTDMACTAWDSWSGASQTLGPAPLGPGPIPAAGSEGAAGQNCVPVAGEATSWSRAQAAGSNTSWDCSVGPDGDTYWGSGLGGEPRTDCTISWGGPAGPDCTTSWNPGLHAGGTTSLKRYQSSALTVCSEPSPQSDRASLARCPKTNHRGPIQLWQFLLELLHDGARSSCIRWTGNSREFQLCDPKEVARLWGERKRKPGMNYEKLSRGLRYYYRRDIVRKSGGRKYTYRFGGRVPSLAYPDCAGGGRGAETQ
# Procedure, shortened: as §1
# ELF3 = target: T5, ELF3 (Homo sapiens, UniProt P78545 1-371); details: protein: recombinant; tags: N-terminal GST; dsDNA, one strand shown
# T5 sequence: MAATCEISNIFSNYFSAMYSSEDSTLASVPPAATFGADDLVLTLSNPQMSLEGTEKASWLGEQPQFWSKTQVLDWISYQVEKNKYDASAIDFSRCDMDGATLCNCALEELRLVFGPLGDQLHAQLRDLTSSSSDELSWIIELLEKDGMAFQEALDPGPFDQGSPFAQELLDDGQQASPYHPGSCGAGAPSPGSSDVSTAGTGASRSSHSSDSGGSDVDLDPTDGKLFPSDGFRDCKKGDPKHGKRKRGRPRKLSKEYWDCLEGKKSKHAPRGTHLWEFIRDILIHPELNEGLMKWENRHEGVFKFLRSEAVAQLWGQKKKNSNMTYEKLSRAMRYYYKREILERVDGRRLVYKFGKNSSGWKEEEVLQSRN
# Procedure, shortened: as §1
# ETV1 = ETV1 (Homo sapiens, UniProt P50549 1-477); details: protein: recombinant; tags: N-terminal GST; dsDNA, one strand shown
# Procedure, shortened: as §1
# Sequence of HSF1 (Q00613 whole entry): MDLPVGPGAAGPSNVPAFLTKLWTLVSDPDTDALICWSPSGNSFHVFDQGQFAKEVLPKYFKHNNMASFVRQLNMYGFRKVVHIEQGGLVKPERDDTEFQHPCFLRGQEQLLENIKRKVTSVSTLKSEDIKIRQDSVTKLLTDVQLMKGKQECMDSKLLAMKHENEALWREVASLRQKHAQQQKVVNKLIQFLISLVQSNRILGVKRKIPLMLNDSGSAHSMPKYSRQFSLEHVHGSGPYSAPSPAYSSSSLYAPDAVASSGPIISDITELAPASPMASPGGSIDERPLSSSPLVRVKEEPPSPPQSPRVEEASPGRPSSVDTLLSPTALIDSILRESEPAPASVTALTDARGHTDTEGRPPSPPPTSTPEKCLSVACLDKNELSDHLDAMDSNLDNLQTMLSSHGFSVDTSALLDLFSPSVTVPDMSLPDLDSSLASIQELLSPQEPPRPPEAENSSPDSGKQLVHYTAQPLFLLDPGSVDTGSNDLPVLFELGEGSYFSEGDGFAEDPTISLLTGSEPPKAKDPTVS
# Sequence of ETV1 (P50549 whole entry): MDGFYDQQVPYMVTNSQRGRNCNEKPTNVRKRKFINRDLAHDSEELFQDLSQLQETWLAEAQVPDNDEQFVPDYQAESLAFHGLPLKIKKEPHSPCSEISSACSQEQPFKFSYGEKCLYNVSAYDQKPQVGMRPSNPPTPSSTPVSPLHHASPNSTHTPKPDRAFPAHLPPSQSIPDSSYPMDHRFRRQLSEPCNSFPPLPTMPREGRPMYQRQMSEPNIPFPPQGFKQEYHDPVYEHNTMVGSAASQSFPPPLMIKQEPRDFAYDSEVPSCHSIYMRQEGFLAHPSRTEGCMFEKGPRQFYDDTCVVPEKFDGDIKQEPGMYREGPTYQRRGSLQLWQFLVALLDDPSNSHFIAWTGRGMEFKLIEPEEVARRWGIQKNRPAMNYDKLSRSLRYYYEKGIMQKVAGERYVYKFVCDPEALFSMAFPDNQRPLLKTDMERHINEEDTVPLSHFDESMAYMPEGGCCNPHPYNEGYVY
# Sequence of ELF4 (Q99607 whole entry): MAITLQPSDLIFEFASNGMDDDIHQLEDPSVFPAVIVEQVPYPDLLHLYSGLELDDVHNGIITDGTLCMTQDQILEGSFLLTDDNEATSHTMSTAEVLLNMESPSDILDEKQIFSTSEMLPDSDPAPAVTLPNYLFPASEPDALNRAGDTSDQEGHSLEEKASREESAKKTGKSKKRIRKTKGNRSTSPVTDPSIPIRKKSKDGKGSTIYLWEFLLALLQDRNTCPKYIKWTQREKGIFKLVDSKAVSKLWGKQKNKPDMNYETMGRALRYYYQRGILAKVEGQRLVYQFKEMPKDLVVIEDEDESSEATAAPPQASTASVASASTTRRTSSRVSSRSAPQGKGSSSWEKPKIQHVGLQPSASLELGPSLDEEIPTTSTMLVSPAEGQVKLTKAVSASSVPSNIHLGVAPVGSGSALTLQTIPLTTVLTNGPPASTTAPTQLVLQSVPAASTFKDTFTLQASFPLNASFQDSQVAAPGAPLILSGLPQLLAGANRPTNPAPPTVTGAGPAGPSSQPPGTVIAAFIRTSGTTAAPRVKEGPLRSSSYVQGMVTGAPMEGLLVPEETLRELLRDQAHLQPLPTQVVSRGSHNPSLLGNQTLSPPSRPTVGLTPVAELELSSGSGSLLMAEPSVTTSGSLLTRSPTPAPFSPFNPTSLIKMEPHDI
# Sequence of ETV5 (P41161 whole entry): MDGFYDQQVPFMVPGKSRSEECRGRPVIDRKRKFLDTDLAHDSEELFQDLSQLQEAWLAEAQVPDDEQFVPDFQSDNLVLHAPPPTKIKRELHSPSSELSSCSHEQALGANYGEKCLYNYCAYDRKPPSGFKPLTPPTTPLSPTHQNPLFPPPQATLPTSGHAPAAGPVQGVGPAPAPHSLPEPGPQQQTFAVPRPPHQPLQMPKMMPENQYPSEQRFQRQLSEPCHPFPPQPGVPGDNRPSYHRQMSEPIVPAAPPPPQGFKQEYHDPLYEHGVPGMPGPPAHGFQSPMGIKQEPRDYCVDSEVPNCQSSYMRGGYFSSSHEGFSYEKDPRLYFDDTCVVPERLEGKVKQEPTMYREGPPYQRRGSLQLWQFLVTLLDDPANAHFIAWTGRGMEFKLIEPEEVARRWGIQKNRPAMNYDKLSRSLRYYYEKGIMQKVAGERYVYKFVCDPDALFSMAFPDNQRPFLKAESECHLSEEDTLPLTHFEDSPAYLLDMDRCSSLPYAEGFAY
sequence,measurement,setting,value
CTGCCG,binding signal,FEV,"1.35 fold enrichment (6-mer frequency, TF over GST control)"
same,binding signal,ETV5,"1.36 fold enrichment (6-mer frequency, TF over GST control)"
same,binding signal,HSF1,"1.04 fold enrichment (6-mer frequency, TF over GST control)"
same,binding signal,SPIC,"1.31 fold enrichment (6-mer frequency, TF over GST control)"
same,binding signal,ELF4,"1.28 fold enrichment (6-mer frequency, TF over GST control)"
same,binding signal,ELK4,"1.24 fold enrichment (6-mer frequency, TF over GST control)"
same,binding signal,ETV2,"1.07 fold enrichment (6-mer frequency, TF over GST control)"
same,binding signal,ELF3,"1.09 fold enrichment (6-mer frequency, TF over GST control)"
same,binding signal,ETV1,"1.34 fold enrichment (6-mer frequency, TF over GST control)"

# — article PMC7862700, “An all-to-all approach to the identification of sequence-specific readers for epigenetic DNA modifications on cytosine”
